# Compound activity from PubChem.
# The list is not random: actives were taken first. Their share in the collection is about 1.8%.
# LANA-H2A inh: blocks KSHV LANA binding to histone H2A/H2B | inhibition, % (no concentration beside the values) | actives 0.6% (n = 320,000) | cell-free LANA-H2A/H2B peptide, fluorescence polarization | AID 2629 | Q9QR71; in the data active = inhibition mostly above about 10%, no sharp cut-off; inactive = mostly below about 6.7%
# Rtt109 Vps75: blocks Candida albicans Rtt109/Vps75 acetyltransferase activity | purified Rtt109/Vps75, ThioGlo CoA-SH fluorescence, 4 h | inhibition, % at 34.9 µM | actives 0.16% (n = 330,000) | AID 540336;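 active = inhibition of at least 50% in every replicate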
# HTR2A ag: agonists of mouse serotonin 5-HT2A receptor (HTR2A). P35363. CHO-K1 mHTR2A beta-arrestin complementation, luminescence; percent of 30 µM serotonin response. activation, % at 7.6 µM. actives 0.66% (n = 360,000). AID 624169;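 active = activation above a run cutoff, the mean activation of all tested compounds plus 3 SD, cut at about 14% in these data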;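 also: 0% = plate median of compound wells and 100% = 30 µM serotonin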
# TLR4 MyD88 comp: TLR4-MyD88 interaction inhibition in cells; HeLa CL3-4 TLR4/MyD88 BLA complementation, FRET ratio; actives 0.18% (n = 200,000); O00206+Q99836; inhibition, % at 8.4 µM; in the data active = inhibition above about 25%;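 also: 0% = vehicle and 100% = reference inhibitor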
# TLR9-MyD88 block: TLR9-MyD88 interaction inhibition. Q9NR96+Q99836. CHO BLA complementation TLR9-MyD88, CCF4 FRET ratio. inhibition, % at 4.98 µM. actives 0.21% (n = 340,000). AID 504734;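 active = inhibition above the mean over all tested compounds plus 3 SD, cut at about 21% in these data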;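 also: 0% = DMSO only wells and 100% = clavulanate BLA inhibitor control wells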
# Target sequence (Q99836 whole entry, looked up): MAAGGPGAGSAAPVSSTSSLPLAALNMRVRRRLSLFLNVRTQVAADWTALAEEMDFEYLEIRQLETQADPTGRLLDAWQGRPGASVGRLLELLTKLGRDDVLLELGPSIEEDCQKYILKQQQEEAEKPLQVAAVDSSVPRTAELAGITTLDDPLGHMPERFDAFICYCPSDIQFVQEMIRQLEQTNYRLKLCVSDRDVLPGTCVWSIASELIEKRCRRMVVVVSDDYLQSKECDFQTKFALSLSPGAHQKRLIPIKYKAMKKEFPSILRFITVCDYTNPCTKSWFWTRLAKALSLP
# Target sequence (Q9NR96 whole entry, looked up): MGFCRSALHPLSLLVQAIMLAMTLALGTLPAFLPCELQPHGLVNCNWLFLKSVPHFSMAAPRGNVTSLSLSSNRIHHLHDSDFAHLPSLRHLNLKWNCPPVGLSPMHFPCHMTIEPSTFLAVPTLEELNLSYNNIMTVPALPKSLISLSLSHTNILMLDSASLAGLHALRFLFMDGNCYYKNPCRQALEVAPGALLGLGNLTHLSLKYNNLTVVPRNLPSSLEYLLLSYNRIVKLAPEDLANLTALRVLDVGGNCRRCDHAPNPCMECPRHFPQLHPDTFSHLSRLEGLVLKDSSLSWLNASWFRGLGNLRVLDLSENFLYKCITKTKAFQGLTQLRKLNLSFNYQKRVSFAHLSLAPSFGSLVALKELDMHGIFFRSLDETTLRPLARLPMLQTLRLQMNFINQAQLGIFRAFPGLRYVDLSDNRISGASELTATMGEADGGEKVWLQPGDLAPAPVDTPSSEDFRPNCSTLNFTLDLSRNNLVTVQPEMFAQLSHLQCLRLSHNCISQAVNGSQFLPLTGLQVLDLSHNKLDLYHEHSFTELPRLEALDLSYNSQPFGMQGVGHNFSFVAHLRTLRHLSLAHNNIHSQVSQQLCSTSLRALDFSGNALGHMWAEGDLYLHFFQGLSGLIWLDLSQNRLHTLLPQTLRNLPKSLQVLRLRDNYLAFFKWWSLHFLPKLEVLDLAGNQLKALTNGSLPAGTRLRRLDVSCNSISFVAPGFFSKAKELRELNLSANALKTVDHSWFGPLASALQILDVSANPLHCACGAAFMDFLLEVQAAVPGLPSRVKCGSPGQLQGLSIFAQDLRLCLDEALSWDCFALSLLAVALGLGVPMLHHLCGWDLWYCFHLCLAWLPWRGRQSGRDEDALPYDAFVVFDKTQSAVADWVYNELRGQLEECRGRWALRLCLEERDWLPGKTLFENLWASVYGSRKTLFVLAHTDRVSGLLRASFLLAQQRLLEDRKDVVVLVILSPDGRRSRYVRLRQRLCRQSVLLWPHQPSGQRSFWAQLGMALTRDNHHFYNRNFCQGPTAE
# NOD2 RIPK2 PPI: NOD2-RIPK2 protein interaction inhibition. CHO BLA complementation NOD2-RIPK2, CCF4 ratio. actives 0.38% (n = 360,000). AID 624267. inhibition, % at 4.98 µM. O43353; in the data active = inhibition above about 21%;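 also: 0% = vehicle only and 100% = reference blocker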
# OPRM1 ag: OPRM1 agonism in mouse HTR2A counterscreen | shares compounds with HTR2A ag | U2OS OPRM1 beta-arrestin PathHunter, luminescence; DMSO 0%, DAMGO 9.3 µM 100% | activation, % at 9.3 µM | actives 5.3% (n = 2,300);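 active = mean activation above the mean of DMSO-only wells plus 3 SD, cut at about 0.5% in these data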
# m5-HT2A ag conf: confirmation of mouse HTR2A serotonin receptor agonists; actives 19% (n = 2,300); activation, % at 7.6 µM; CHO-K1 PathHunter beta-arrestin recruitment, luminescence; DMSO 0%, 30 µM serotonin 100%; shares compounds with HTR2A ag;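 active = mean activation across triplicates above the hit threshold derived in the original primary screen, cut at about 15% in these data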
# The depositor's hits bear a star; u = inconclusive; x = no result shown.
SMILES,LANA-H2A inh,Rtt109 Vps75,HTR2A ag,TLR4 MyD88 comp,TLR9-MyD88 block,NOD2 RIPK2 PPI,OPRM1 ag,m5-HT2A ag conf
CC1CCCN(S(=O)(=O)c2ccc3oc(=O)ccc3c2)C1 (stereo unspecified),-1,1,2,x,6,-6,x,x
Cc1cccc(-n2ncc3c2CCCC3NC(=O)CCN2CCCO2)c1C (stereo unspecified),4,-5,16*,x,3,-4,-1,2
O=C(c1ccc(-n2cncn2)c([N+](=O)[O-])c1)N1CCN(S(=O)(=O)c2c(F)cccc2F)CC1,2,-1,16*,x,-10,3,0,-3
N#Cc1c(-c2ccccc2)[nH]c(=S)[nH]c1=O,-5,4,22*,-6,-3,6,-1,-4
COc1ccc(CN2C(=O)c3ccccc3C2c2nnnn2C(C)C)cc1OC (stereo unspecified),x,x,6,x,x,-8,x,x
CC1=C(C(=O)N2CCCC(N3CCN(c4ccccc4F)CC3)C2)OCCO1 (stereo unspecified),0,-28,4,x,0,3,x,x
O=C1COc2ccc(S(=O)(=O)NCCc3ccccc3)cc2N1,-5,10,0,x,-9,11,x,x
Cc1nc2sc(C(c3ccco3)N3CC(C)OC(C)C3)c(O)n2n1 (stereo unspecified),0,-8,23*,1,3,-7,0,-3
COc1ccccc1Cc1c(-c2ccc(OC)c(OC)c2)nc2c(Cl)cc(C(F)(F)F)cn12,x,x,2,x,x,10,x,x
COc1ccccc1CNc1nc(Nc2ccc(C)cc2C)c2sccc2n1,x,x,-17,x,x,10,x,x
O=C(CN1CCN(c2cccc(Cl)n2)CC1)N1CC(O)CO1 (stereo unspecified),-3,-11,27*,-10,-11,4,0,-4
Cc1cccc2sc(N(CCCN(C)C)C(=O)CN3C(=O)c4ccccc4C3=O)nc12,-8,-2,-13,7,-1,7,x,x
CCCCN(C(=O)c1cccc(S(=O)(=O)N2CCN(C)CC2)c1)c1c(N)n(CCC)c(=O)[nH]c1=O,1,-3,16*,x,4,0,-1,1
CCC(=O)c1ccc(OCC(O)CN2CCN(c3ccccn3)CC2)cc1 (stereo unspecified),0,11,29*,x,5,4,0,100*
CN(CC(=O)Nc1ccc(F)cc1)C(=O)CN1C(=O)NC2(CCCC2)C1=O,x,2,20*,x,-2,-15,-1,-4
COc1cc(CC(=O)O)ccc1O,-5,3,2,x,-1,11,x,x
CC(Cc1c[nH]c2ccccc12)NC(=O)OCCCl (stereo unspecified),5,-5,20*,2,8,-6,-1,-1
CC(/C=N/n1c(-c2ccccc2)n[nH]c1=S)=C\c1ccco1,0,32,22*,-4,-15,5,-1,-1
Cc1ccc(CNC(=O)c2ccc(N3CCC4(CC3)CC(c3cccc(Br)c3)=NO4)c(N)c2)cc1,-2,13,0,x,6,5,x,x
Cc1ccc(S(C)(=O)=NC(=O)NC(=O)c2c(F)cccc2Cl)cc1 (stereo unspecified),1,4,8,x,-1,2,x,x
Nc1ccc(-c2cnc[nH]2)cc1[N+](=O)[O-],0,1,1,x,10,12,x,x
c1ccc(Cc2nnc(Sc3ccccc3)c3ccccc23)cc1,-2,6,26*,11,9,14,0,9
C=CCN1C(=O)N/C(=C/c2ccc(N3CCOCC3)o2)C1=O,3,x,x,14,x,x,x,x
O=C(COC(=O)COc1ccc(Cl)cc1Br)NC1CCCC1,x,x,-2,x,12,-3,x,x
NS(=O)(=O)c1ccc(CCNS(=O)(=O)c2cccc(C(=O)O)c2)cc1,0,u,10,x,5,-3,x,x
COc1ccc(CN2CCN(CC(O)Cn3c4ccccc4c4ccccc43)CC2)cc1 (stereo unspecified),7,11,19*,-2,0,3,1.1*,8
